Several values for one entry are separate records, joined by “and”; a condition that tells them apart may be missing. Equal entries are not always repeated. Results filed as inconclusive are left out. A number with no mark means an inactive call. Activity calls are given as the source filed them. Unless noted, calls follow the shape of the dose curve; as a rule, active = well fitted curve in the direction sought with a large enough effect; inconclusive = small, poorly fitted or top-dose-only effect, or another doubt; inactive = no such curve, though single readings can be large; an effect the other way counts as inactive or inconclusive.

The target in assay [1] is Cellular tumor antigen p53 (Homo sapiens) (UniProt P04637). Briefly: Primary qHTS for small molecule compounds that upregulate eGFP-tagged delta133p53alpha (in N-terminal) cells. (AID 2060322).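 Also: cells pre-induced with doxycycline then dosed without doxycycline; series mostly up to about 56 µM; 0% = DMSO vehicle and 100% = reference activator; nearly all actives have a fitted effect of over 75% in size.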 To be noted: NCI-H358 eGFP-delta133p53alpha fluorescence, 24 h; activation: stronger effect = higher value. The procedure, abridged:
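NCI-H358 cells pre-induced 24 h with 10 ng/ml doxycycline for eGFP-delta133p53alpha, plated dox-free and exposed 24 h at 37C to titrated compounds. Fixed, Hoechst-stained; gated GFP peak intensity by laser scanning cytometry, normalized to DMSO (0%) and 57.5 uM 5-azacytidine (100%).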
In general terms: Quantitative high-throughput screening tests each substance at several concentrations.

Assay [2] shares this target. The assay is described as follows: Primary qHTS for small molecule compounds that upregulate eGFP-tagged delta133p53alpha (in C-terminal) cells. (AID 2060324).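 Also: 0% = DMSO wells and 100% = 57.5 µM 5-azacytidine.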 An outline of the steps: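 Readout: filtered GFP peak intensity of gated cells (laser scanning cytometer), normalized plate-wise to intraplate controls, DMSO wells = 0% activity. Cells: NCI-H358 D133p53a-eGFP, dox 100 ng/ml 24 h beforehand, then compound 24 h, 37 °C.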

The target in assay [3] is Aldehyde dehydrogenase, mitochondrial (Homo sapiens) (UniProt P05091). The assay is described as follows: qHTS for Inhibitors of the Aldehyde Dehydrogenase Family (ALDH2) Validation screens (AID 2061302; active = well fitted inhibition curve with a large enough effect; title and protocol of this record describe different tests;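 also: plate controls were DMSO vehicle for no effect and maximal DPI positive control response for full effect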).
Assay [4] shares this target. The assay is described as follows: qHTS for Inhibitors of the Aldehyde Dehydrogenase Family (ALDH2) Primary screen (AID 2061308).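 Also: plate controls were vehicle for no effect and reference inhibitor for full effect; nearly all actives have a fitted effect of over 55% in size.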
The target in assay [5] is Retinaldehyde dehydrogenase 3 (Homo sapiens) (UniProt P47895). The assay is described as follows: qHTS for Inhibitors of the Aldehyde Dehydrogenase Family (ALDH1A3) Validation screen (AID 2061312). Also: % is scaled to controls: 0 for no effect and ±100 for the full control effect; nearly all actives have a fitted effect of over 45% in size.
Assay [6] shares this target. The assay is described as follows: qHTS for Inhibitors of the Aldehyde Dehydrogenase Family (ALDH1A3) Primary screen (AID 2061315).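 Also: plate controls were DMSO vehicle for no effect and reference inhibitor for full effect.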
Assay [7] in a line: BET inhibitor-based combinations targeting novel dependencies in MECOM-rearranged (r) AML: SET-2 cell line (AID 2202231). Also: nearly all actives have a fitted effect of over 35% in size. Also: potency is read from the fitted curve at half-maximal effect.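 As to viability: plate controls were DMSO treated cells for no effect and wells without cells for full effect.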 As to conditions: SET-2 AML cells viability, CellTiter-Glo luminescence, 48 h; viability: stronger effect = lower value, concentration not given here. The procedure, abridged:
(§1)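 Viability of cells (500 per well) is scored by luminescent CellTiter-Glo at 48 hr post-dosing. Eleven-point titrations are normalized to DMSO and empty controls and reduced to AUC values.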
For orientation: Cellular ATP, detected with luciferase, serves as a proxy for viable cell number.

Assay [8] is described as follows: BET inhibitor-based combinations targeting novel dependencies in MECOM-rearranged (r) AML: MV-4-11 cell line (AID 2202233). Also: potency is read from the fitted curve at half-maximal effect; nearly all actives have a fitted effect of over 45% in size. An outline of the steps:
(§2)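 Using pin-tool transfer, drugs were added in 11 doses to cells (500/well), incubated 48 hr, and assessed with CellTiter-Glo. Z-AUC is a mean-centring transformation applied separately to each screened line.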

Assay [9] in a line: BET inhibitor-based combinations targeting novel dependencies in MECOM-rearranged (r) AML: HNT-34 cell line (AID 2202234).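 Also: plate controls were vehicle wells for no effect and cell-free wells for full effect; nearly all actives have a fitted effect of over 35% in size.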 An outline of the steps:
as §2

Assay [10] is described as follows: BET inhibitor-based combinations targeting novel dependencies in MECOM-rearranged (r) AML: UCSD-AML1 cell line (AID 2202235). Also: nearly all actives have a fitted effect of over 40% in size. Also: potency is read from the fitted curve at half-maximal effect. An outline of the steps: as §2
Assay [11] is described as follows: BET inhibitor-based combinations targeting novel dependencies in MECOM-rearranged (r) AML: AML-191 cell line (AID 2202236; also: nearly all actives have a fitted effect of over 35% in size; also: potency is read from the fitted curve at half-maximal effect). The procedure, abridged: as §1
A short description of assay [12]: BET inhibitor-based combinations targeting novel dependencies in MECOM-rearranged (r) AML: AML-194 cell line (AID 2202237; also: nearly all actives have a fitted effect of over 40% in size; also: potency is read from the fitted curve at half-maximal effect). The procedure, abridged:
as §1

Assay [13] in a line: BET inhibitor-based combinations targeting novel dependencies in MECOM-rearranged (r) AML: OCI-AML3 cell line (AID 2202232).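 Also: series mostly up to about 46 µM; plate controls were DMSO vehicle wells for no effect and wells without cells for full effect; nearly all actives have a fitted effect of over 35% in size.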 To be noted: Potency: OCI-AML3 viability. The procedure, abridged:
as §1

Sequence of Cellular tumor antigen p53 (Homo sapiens) (P04637 whole entry, looked up): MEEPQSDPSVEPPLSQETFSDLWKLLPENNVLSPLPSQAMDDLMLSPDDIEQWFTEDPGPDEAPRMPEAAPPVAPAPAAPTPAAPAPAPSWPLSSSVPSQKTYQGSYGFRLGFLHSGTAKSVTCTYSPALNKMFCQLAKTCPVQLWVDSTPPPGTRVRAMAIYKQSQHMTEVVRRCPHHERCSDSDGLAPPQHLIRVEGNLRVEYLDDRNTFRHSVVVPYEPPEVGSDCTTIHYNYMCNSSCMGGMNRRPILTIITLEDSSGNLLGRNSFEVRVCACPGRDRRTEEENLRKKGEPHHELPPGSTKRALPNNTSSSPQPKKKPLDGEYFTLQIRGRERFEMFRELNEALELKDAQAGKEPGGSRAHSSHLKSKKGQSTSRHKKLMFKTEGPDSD

On to `Fc1ccc2[nH]c(CN3CCN(c4ccccn4)CC3)cc2c1`, for which the activation in [1] is -0.955%. The Potency entry in assay [2], in assay [3], in [4], in [5] and in assay [6] was “inactive” in each case.

Usually viability stands for a read-out of living cells in per cent, often relative to untreated cells. With `O=C(Nc1ccc2c(c1)CCN(Cc1ncn[nH]1)C2)c1ccccc1-c1ccc(C(F)(F)F)cc1`, in [1], the activation was -9.63% and 4.33%. Besides, the Potency entry in [2], in assay [3], in assay [4], in assay [5], in assay [6] and in assay [9] was “inactive” in each case. Further, the Potency result in assay [10], in [11] and in assay [12] was “inactive” in each case. Further, the viability in assay [7] was 96.3%. In addition, the Potency in assay [8] is 14.8 µM (active).

Take `O=[N+]([O-])c1ccc(-c2nc(-c3ccc(F)cc3)c(-c3ccncc3)[nH]2)cc1`: the activation in [1] is 47.4%. The Potency result in [2], in [3], in assay [4], in assay [5], in assay [6] and in [13] was “inactive” throughout. For the same compound, the Potency result in assay [9], in [10] and in [12] was “inactive” each time. Also, the viability in assay [7] is 106%.

Consider `CCNc1nc2c(ncn2[C@H]2C[C@H](O)[C@@H](CO)O2)c(=O)[nH]1`, for which the activation in [1] is 9.4% and 5.67%. Besides, the Potency result in assay [2], in [3], in assay [4], in assay [5] and in [6] was “inactive” in each case.

Regarding `Clc1ccc(Cn2c(CN3CCCC3)nc3ccccc32)cc1`, in assay [1], the activation is -13.4% and 2.33% and -45.4%. Further, the Potency result in assay [2], in assay [3], in assay [4], in assay [5] and in assay [6] was “inactive” each time. Besides, the Potency in assay [7] is 20.9 µM (active); in assay [8] it was 20.9 µM (active); in assay [10], 20.9 µM (active); in assay [11], 18.6 µM (active); in [12], 20.9 µM (active).

Take `CN(C)CCCC1(c2ccc(F)cc2)OCc2cc(C#N)ccc21` (configuration not stated): the activation in assay [1] was 2.08% and 5.36% and -45.1%. In addition, the Potency entry in assay [2], in assay [3], in assay [4], in assay [5] and in [6] was “inactive” each time.

Source of the values: PubChem BioAssay (NCATS).
